Data taken from PubChem BioAssay AID376 (PDSP, 2006).
The campaign covered roughly 2,000 compounds. About 250 (12%) were called active. Shown is part of a subset that was picked to be rich in actives. A number with no mark means an inactive call. Cut-off read from the data, not from the text of the source: active = hERG blockade below about -20% or above about 20%; inactive = in between.

Target: Voltage-gated inwardly rectifying potassium channel KCNH2 (Homo sapiens) (UniProt Q12809)
Assay: KCNH2 potassium channel function modulators, cell-based (AID 376);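 note: 0% = buffer alone and 100% = reference blocker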
Conditions: hERG-expressing cells, channel activity single-concentration screen; concentration not given here

Sequence of Voltage-gated inwardly rectifying potassium channel KCNH2 (Homo sapiens) (Q12809 whole entry, looked up): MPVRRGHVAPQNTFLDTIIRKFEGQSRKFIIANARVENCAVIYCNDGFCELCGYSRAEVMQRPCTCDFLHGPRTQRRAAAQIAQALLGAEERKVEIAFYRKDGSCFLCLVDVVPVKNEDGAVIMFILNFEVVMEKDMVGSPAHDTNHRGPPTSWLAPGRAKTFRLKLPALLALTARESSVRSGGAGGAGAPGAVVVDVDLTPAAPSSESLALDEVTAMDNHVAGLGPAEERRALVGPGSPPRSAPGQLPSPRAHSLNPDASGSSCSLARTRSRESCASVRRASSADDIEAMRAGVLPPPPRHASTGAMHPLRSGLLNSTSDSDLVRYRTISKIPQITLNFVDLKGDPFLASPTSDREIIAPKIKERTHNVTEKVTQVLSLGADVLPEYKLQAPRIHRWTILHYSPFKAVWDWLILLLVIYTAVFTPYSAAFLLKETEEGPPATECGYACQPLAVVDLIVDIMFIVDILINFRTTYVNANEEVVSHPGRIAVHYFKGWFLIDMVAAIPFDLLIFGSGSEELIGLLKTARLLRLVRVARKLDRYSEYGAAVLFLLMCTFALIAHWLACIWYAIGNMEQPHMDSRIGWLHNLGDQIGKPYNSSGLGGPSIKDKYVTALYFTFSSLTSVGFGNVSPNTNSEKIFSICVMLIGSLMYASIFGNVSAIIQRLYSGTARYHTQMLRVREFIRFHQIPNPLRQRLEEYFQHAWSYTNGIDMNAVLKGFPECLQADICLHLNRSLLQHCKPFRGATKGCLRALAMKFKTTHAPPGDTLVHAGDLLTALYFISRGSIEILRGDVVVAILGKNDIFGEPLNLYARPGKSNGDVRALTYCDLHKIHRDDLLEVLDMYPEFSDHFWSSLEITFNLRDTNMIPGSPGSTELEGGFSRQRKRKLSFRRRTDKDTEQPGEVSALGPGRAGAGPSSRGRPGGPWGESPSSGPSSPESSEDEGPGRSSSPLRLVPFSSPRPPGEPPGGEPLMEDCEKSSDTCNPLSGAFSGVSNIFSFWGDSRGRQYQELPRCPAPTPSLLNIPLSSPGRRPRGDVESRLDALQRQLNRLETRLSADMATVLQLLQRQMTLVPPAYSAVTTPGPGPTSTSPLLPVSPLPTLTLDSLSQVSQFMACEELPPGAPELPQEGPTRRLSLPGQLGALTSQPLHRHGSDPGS

SMILES | hERG blockade
C[n+]1c(C=Cc2ccc(O)c3ncccc23)[se]c2ccccc21 | 24% (active)
CC(c1ccccc1)N1CCN(C(C)c2ccccc2)CC1 (stereo unspecified) | 2.64%
O=P(O)(OP(=O)(O)c1ccccc1)c1ccccc1 (tested in a mixture with another compound) | -3.18%
CCC1C2Cc3ccc(O)cc3C1(CC)CCN2C (stereo unspecified) | 1.71%
O=C(Nc1cc[c]([Sb](=[O])([OH])[OH])cc1)c1ccccc1 | 5.03%
CC1OC(OC2CC(O)C3(CO)C4C(O)CC5(C)C(C6=CC(=O)OC6)CCC5(O)C4CCC3(O)C2)C(O)C(O)C1O (stereo unspecified) | 2.43%
C[N+]1([O-])C2CCC1CC(OC(=O)C(CO)c1ccccc1)C2 (stereo unspecified) | -12.1%
Nc1nnnn1CCO | -1.1%
CC12Cc3cnc(-c4ccccc4)nc3CC1CCC1C2CCC2(C)C1CCC2(C)O (stereo unspecified) | 6.41%
CC12CCC(CN(CCC[N+](C)(C)C)C1)C2(C)C (stereo unspecified) | 4.55%
NCC(O)CSP(=O)(O)O (stereo unspecified) | -13.3%
CCC1=C(CC2NCCc3cc(OC)c(OC)cc32)CC2c3ccccc3CCN2C1 (stereo unspecified) | 46% (active)
Nc1cc[c]([Hg])cc1.Nc1nc2c(ncn2C2OC(CO)C(O)C2O)c(=[SH+])[nH]1 (stereo unspecified) | 2%
COC(=O)C1C(=O)C(C(=O)OC)C2CCC1N2C (stereo unspecified) | -6.77%
Oc1cccc2cccnc12 | -22.9% (active)
NC(Cc1ccccc1)P(=O)(O)O (stereo unspecified) | 1.7%
NC(Cc1cc(Br)c(O)c(Br)c1)C(=O)O (stereo unspecified) | 9.07%
CC1=C2C(=O)C3C(CC=C4CC(O)CCC43C)C2CCC12OC1CC(C)CNC1C2C (stereo unspecified) | 18.8%
CC(Br)(C(=O)O)C(Br)C(=O)O (stereo unspecified) | 11.1%
O=C(O)CNCP(=O)(O)O | -1.2%
CC(Br)C(=O)NC(CO)C(=O)O (stereo unspecified) | 16.5%

SMILES | hERG blockade
CC1CCC2(O)C3(C)CC4(O)OC2(C1O)C1(O)C3(O)C(OC(=O)c2ccc[nH]2)C(O)(C(C)C)C41C (stereo unspecified) | 2.45%
CC1(C)CCC(C)(C)c2c1ccc(O)c2Cc1c(O)ccc2c1C(C)(C)CCC2(C)C | -7.52%
O=P(O)(O)c1ccccc1 (tested in a mixture with another compound) | -2.7%
NC(CCP(=O)(O)O)C(=O)O (stereo unspecified) | 5.51%
Cc1ccc(S(=O)(=O)OC2CN3CCC2CC3)cc1 (stereo unspecified) | 2.18%
CSCCC(N)P(C)(=O)O (stereo unspecified) | -4.74%
CCOC(=O)C1C(O)CC2c3ccccc3-c3ccccc3C21 (stereo unspecified) | -9.9%
NCCCN1CCN(c2ccccc2)CC1 | -0.441%
O=c1[nH]cnc2[nH]cc(CN3CCCCC3)c12 | 1.35%
c1nc(N2CC2)c2cnn(C3CCCCO3)c2n1 (stereo unspecified) | 4.58%
Nc1nc(N)c(N=Nc2ccc([As](=O)(O)O)c(O)c2)c(N)n1 | -5.01%
Nc1ccccc1O.O.O=C(O)C1[O][Sb][O]C1C(=O)O (stereo unspecified) | 16.3%
Oc1ccc(CCNCc2cc3c(cc2Br)OCO3)cc1 | -0.605%
CSc1ccc2c(c1)c(CCN)c(C)n2Cc1ccccc1Cl | 102% (active)
O=C(O)C(Cc1cnc[nH]1)N1C(=O)c2ccccc2C1=O (stereo unspecified) | 14.2%
CC1(C)N=C(N)N=C(N)N1c1cccc(C(=O)Nc2ccc(S(=O)(=O)F)cc2)c1 | 24.1% (active)
Cc1ccc(O)cc1 (tested in a mixture with another compound) | -3.08%
C[As+](C)(c1ccc(Br)c([N+](=O)[O-])c1)c1ccc(Br)c([N+](=O)[O-])c1.O=[N+]([O-])[O-] | 13.6%
COc1cc(O)c2c(O)c3c(c4c2c1C1(C4)C(C)=CCCC1(C)C)C(O)C1(O)CC(=O)C(C(N)=O)=C(O)C1(O)C3=O (stereo unspecified) | 24.7% (active)
c1ccc2c(c1)Sc1ccccc1N2CC1CN2CCC1CC2 (stereo unspecified) | 69.3% (active)
